Results filed as inconclusive are left out. Entries that show only a call come without a potency. The source made the active and inactive calls. Calls come from the whole dose curve. Where a SMILES comes first, the peptide text is derived from it. [ ]: non-standard residue; d: D form. pGlu = O=C1CC[C@@H](C(=O)O)N1
target: Progesterone receptor (Homo sapiens) (UniProt P06401); experiment: qHTS assay to identify small molecule agonists of the progesterone receptor (PR) signaling pathway (AID 1346784); conditions: PR-UAS-bla HEK293T, beta-lactamase FRET ratio, 16 h; series mostly up to 92.4 µM; note: nearly all actives have a fitted effect of over 30% in size
How it was run: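 Compounds were tested for PR agonism in HEK 293T cells bearing a beta-lactamase gene under UAS control. Treatment lasted 16 hr at 37C; signal came from fluorescence of a FRET substrate.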

Sequence of Progesterone receptor (Homo sapiens) (P06401 whole entry, looked up): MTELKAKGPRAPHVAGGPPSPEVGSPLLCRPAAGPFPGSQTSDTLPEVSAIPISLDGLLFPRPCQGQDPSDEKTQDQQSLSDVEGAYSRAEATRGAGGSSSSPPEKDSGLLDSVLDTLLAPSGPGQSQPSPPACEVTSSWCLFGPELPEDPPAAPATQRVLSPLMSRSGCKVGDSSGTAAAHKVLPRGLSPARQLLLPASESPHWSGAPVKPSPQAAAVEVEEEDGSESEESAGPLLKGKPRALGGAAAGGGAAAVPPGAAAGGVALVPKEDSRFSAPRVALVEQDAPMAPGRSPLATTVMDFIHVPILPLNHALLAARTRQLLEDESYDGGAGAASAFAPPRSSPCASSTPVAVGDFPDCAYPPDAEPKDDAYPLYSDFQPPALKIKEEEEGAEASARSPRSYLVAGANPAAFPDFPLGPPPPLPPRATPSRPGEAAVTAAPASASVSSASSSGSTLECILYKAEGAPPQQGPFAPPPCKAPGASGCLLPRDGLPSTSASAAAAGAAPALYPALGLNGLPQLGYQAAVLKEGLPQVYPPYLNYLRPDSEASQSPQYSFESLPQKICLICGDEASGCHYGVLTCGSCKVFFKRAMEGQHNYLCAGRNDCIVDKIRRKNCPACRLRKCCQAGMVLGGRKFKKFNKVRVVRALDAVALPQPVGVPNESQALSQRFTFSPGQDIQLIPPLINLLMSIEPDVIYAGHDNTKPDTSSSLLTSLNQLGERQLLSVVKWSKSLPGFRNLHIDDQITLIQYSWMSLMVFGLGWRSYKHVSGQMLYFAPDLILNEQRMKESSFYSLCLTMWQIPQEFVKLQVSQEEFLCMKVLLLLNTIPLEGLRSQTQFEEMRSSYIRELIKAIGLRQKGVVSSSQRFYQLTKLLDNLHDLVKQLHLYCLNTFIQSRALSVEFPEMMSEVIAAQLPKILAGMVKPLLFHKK

SMILES | Potency
CC1(C)OC[C@@H](COC(=O)CCc2ccc(OC[C@@H](O)CNCCNC(=O)N3CCOCC3)cc2)O1 | inactive
CCC(C(=O)NC(=O)NC(C)=O)c1ccccc1 (configuration not stated) | inactive
CC(C)(N)C#N | inactive
CN1C(C)(C)CC(O)CC1(C)C | inactive
O=C(c1ccccc1)C1(O)CCCCC1 | inactive
[O-][n+]1cccc(CO)c1 | inactive
CCNC(=O)[C@@H]1CCCN1C(=O)[C@H](CCCN=C(N)N)NC(=O)[C@H](CC(C)C)NC(=O)CNC(=O)[C@H](Cc1ccc(O)cc1)NC(=O)[C@H](CO)NC(=O)[C@H](Cc1c[nH]c2ccccc12)NC(=O)[C@H](Cc1cnc[nH]1)NC(=O)[C@@H]1CCC(=O)N1 ([pGlu]HWSYGLRP-NHEt) | inactive
CC(C)CC(C)(N)C#N (configuration not stated) | inactive
O=C(O)CCSCCC(=O)O | inactive
CC(COc1ccccc1)NN (configuration not stated) | inactive
C=CC(=O)OCCCl | inactive
NS(=O)(=O)Cc1noc2ccccc12 | inactive
CCNS(=O)(=O)c1ccc(C)cc1 | inactive
CC(=O)NC(=O)c1ccccc1O | inactive
OCCCCCO | inactive
O=C(CO)[C@@H](O)[C@H](O)[C@H](O)CO | inactive
C=CC(C)(CCC=C(C)C)OC(=O)CC (configuration not stated) | inactive
CN(C)[C@@H]1C(=O)C(C(=O)NCN2CCCC2)=C(O)[C@@]2(O)C(=O)C3=C(O)c4c(O)cccc4[C@@](C)(O)C3C[C@@H]12 (some centres not stated) | inactive
Clc1cc(Cl)cc(Cl)c1 | inactive
O=C1CCCCCCCCCCCCCCO1 | inactive
CCCO[Si](OCCC)(OCCC)OCCC | inactive
C=COCC1CCC(COC=C)CC1 (configuration not stated) | inactive
